Results on 12 molecules are retold here after PubChem BioAssay (EPA / NIEHS).

Assay [1] addresses Cytochrome P450 2C19 (Homo sapiens) (UniProt P33261). Briefly: NVS_ADME_hCYP2C19: NovaScreen (NVS) CYP450-related Enzyme Activity (ADME) Assay for human CYP2C19 (AID 2283113).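 Note: potency for inhibition seen as loss of fluorescent signal.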 In short, it runs like this: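 Recombinant insect-cell-expressed enzyme, fluorescent substrate, 1 h after chemical addition, fluorescence intensity. Baseline = acetonitrile vehicle; activity scored as signal loss. Primary HTS single concentration 10 uM, duplicate; actives retested in concentration series.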

Assay [2] has as its target human Beta-secretase (BACE), BACE1 (gene 23621) (UniProt P56817). Briefly: NVS_ENZ_hBACE: NovaScreen (NVS) Enzymatic Assay for human Beta-secretase (BACE) (AID 2283140).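 Note: hits are inhibitors that reduce fluorescent substrate signal versus DMSO.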 In a few lines:
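Recombinant BACE1 (SF9 extract) incubated with compound and fluorescent substrate, 1 h. Plates carried positive and DMSO negative controls. Initial single dose 25 uM, duplicate; confirmation by concentration series.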

The target of assay [3] is human Dual Specificity Protein Phosphatase 3 (DUSP3), DUSP3 (gene 1845) (UniProt P51452). Briefly: NVS_ENZ_hDUSP3: NovaScreen (NVS) Enzymatic Assay for human Dual Specificity Protein Phosphatase 3 (DUSP3) (AID 2283152).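 Note: phosphatase activity of recombinant human DUSP3 on a fluorogenic substrate without cells.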 In a few lines:
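Cell-free assay with recombinant human DUSP3 and fluorogenic substrate, read by fluorescence intensity. Primary screen ran duplicate at 25 uM; actives followed up in concentration series; loss of signal versus DMSO scored.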

The target in assay [4] is human Ephrin type-A Receptor 1 (EphA1), EPHA1 (gene 2041) (UniProt P21709). Put plainly: NVS_ENZ_hEphA1: NovaScreen (NVS) Enzymatic Assay for human Ephrin type-A Receptor 1 (EphA1) (AID 2283158).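 Note: activity is signal loss versus DMSO meaning EphA1 kinase inhibition.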 The procedure: NVS_ENZ_hEphA1 is a biochemical, single-readout assay that uses extracted gene-proteins in a cell-free assay. Measurements were taken 1 hour after chemical dosing in a 384-well plate.NVS_ENZ_hEphA1 is one of one assay component(s) measured or calculated from the NVS_ENZ_hEphA1 assay. It is designed to make measurements of enzyme activity, a form of enzyme reporter, as detected with fluorescence intensity signals by Fluorescence and electrophoretic mobility shift technology.Data from the assay component NVS_ENZ_hEphA1 was analyzed into 1 assay endpoint. This assay endpoint, NVS_ENZ_hEphA1, was analyzed in the positive analysis fitting direction relative to DMSO as the negative control and baseline of activity. Using a type of enzyme reporter, loss-of-signal activity can be used to understand changes in the enzymatic activity as they relate to the gene EPHA1. Furthermore, this assay endpoint can be referred to as a primary readout, because this assay has produced multiple assay endpoints where this one serves a enzymatic activity function. To generalize the intended target to other relatable targets, this assay endpoint is annotated to the kinase intended target family, where the subfamily is receptor tyrosine kinase.
Chain of human Ephrin type-A Receptor 1 (EphA1), EPHA1 (gene 2041) (P21709 whole entry, looked up): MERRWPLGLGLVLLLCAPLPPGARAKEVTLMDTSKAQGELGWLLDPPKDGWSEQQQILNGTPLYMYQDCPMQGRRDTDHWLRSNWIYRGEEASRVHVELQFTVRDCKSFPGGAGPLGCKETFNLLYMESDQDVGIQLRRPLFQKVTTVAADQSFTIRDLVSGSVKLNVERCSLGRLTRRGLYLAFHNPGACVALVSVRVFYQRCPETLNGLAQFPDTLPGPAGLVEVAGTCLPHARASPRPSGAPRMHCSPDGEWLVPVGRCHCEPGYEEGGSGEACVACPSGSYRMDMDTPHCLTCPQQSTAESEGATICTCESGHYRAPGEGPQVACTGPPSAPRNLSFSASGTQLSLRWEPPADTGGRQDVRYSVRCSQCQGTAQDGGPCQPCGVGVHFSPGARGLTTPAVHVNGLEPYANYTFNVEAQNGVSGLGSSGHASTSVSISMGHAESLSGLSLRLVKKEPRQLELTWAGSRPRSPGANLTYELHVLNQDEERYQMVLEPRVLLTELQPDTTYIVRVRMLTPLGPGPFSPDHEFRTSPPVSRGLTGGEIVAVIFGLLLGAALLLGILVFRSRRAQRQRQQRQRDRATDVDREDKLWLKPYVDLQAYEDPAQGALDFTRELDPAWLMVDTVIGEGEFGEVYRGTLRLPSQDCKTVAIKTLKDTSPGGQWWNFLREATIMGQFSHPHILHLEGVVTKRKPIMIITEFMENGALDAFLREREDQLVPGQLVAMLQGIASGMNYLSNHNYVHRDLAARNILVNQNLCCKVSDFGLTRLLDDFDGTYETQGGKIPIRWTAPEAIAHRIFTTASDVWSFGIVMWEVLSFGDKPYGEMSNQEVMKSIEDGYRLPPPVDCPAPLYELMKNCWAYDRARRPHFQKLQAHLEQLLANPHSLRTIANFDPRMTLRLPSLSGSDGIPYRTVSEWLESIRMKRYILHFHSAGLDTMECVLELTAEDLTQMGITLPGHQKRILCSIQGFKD
Binding assays used specific radioligands (tritiated, iodinated) with non-radioactive competitive displacement ligands in agonist or antagonist protocols (as indicated) and various reference compounds and inhibitors to titrate specific binding to receptors and transporters. Most enzyme assays (CYPs, kinases, phosphatases, proteases, HDACs) used recombinant protein and specific substrates (fluorescence mostly, some colorimetric and radioactive) and inhibitors, followed by a biochemical separation of substrate and product. All assays for the biochemical HTS were initially run in duplicate at a single concentration (10 uM for CYP450 assays and 25 uM for all others). […]

Assay [5] deals with human Matrix Metalloproteinase-9 (MMP9), MMP9 (gene 4318) (UniProt P14780). Put plainly: NVS_ENZ_hMMP9: NovaScreen (NVS) Enzymatic Assay for human Matrix Metalloproteinase-9 (MMP9) (AID 2283190).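 Note: cell-free recombinant MMP9 protease activity read by fluorescent substrate signal; active means inhibition seen as loss of fluorescence signal versus DMSO.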 In a few lines: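 Cell-free fluorescence-intensity enzyme activity assay using extracted protein, read 1 h after dosing. Loss of signal versus DMSO baseline indicates inhibition; primary screen in duplicate at 25 uM, actives followed up in concentration series.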
Chain of human Matrix Metalloproteinase-9 (MMP9), MMP9 (gene 4318) (P14780 whole entry, looked up): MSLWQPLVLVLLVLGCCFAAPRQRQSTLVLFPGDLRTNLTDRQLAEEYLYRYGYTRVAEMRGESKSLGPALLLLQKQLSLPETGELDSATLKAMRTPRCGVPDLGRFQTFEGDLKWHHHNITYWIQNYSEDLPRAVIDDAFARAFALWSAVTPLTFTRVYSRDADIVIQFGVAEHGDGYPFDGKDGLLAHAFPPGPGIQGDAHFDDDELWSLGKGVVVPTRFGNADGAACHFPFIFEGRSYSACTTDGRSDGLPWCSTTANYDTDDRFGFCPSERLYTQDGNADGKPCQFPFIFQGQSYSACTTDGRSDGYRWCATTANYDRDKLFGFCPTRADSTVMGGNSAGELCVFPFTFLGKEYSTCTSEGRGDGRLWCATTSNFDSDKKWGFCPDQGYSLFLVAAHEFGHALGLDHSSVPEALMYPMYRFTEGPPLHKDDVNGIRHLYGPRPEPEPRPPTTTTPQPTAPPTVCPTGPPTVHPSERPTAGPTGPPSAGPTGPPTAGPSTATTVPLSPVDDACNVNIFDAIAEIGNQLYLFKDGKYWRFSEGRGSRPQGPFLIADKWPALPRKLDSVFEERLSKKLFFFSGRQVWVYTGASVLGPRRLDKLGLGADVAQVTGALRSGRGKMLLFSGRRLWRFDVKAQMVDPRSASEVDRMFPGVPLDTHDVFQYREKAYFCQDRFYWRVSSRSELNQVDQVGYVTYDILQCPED

The target in assay [6] is human Phosphoinositide 3-kinase alpha (PI3Ka), PIK3CA (gene 5290) (UniProt P42336). Briefly: NVS_ENZ_hPI3Ka: NovaScreen (NVS) Enzymatic Assay for human Phosphoinositide 3-kinase alpha (PI3Ka) (AID 2283196). In short, it runs like this: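 Enzyme activity as fluorescence after mobility-shift separation of substrate and product, 1 h reaction, recombinant human PI3Kα; concentration-response to 50 uM max for chemicals passing a 25 uM duplicate screen.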
Chain of human Phosphoinositide 3-kinase alpha (PI3Ka), PIK3CA (gene 5290) (P42336 whole entry, looked up): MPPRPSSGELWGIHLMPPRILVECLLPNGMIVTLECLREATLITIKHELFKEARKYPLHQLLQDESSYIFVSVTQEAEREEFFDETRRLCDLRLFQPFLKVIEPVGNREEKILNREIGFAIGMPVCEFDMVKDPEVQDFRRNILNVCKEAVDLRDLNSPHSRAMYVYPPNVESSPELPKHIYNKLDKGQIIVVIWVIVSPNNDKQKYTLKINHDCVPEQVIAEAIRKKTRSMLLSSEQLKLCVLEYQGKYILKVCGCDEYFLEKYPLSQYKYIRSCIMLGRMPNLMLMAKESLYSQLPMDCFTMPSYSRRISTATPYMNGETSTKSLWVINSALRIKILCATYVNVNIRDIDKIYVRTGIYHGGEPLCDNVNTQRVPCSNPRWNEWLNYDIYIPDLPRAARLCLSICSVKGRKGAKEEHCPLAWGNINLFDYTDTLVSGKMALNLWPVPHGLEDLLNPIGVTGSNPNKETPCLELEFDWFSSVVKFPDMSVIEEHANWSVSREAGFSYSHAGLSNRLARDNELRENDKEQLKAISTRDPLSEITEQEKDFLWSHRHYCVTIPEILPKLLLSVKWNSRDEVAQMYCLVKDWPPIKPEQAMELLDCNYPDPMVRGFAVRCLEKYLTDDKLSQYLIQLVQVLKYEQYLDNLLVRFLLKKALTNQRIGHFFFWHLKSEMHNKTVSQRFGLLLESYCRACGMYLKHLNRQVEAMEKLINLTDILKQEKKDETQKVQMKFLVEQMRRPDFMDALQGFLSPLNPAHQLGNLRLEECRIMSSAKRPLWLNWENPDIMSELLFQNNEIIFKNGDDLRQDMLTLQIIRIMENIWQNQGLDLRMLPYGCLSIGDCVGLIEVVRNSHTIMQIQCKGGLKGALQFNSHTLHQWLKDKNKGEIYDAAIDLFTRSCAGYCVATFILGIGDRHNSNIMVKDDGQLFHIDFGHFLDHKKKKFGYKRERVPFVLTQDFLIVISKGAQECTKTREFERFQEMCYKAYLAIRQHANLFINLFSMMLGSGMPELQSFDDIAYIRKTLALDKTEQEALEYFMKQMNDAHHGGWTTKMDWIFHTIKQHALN

Assay [7] deals with human Vascular Endothelial Growth Factor Receptor 1 (VEGFR1), FLT1 (gene 2321) (UniProt P17948). Briefly: NVS_ENZ_hVEGFR1: NovaScreen (NVS) Enzymatic Assay for human Vascular Endothelial Growth Factor Receptor 1 (VEGFR1) (AID 2283226). In a few lines:
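Cell-free assay of recombinant human VEGFR1 kinase with substrate, measured 1 h after dosing; fluorescence with electrophoretic mobility-shift separation of substrate and product, referenced to DMSO; primary screen at 25 uM in duplicate, actives then run in concentration series.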

Assay [8] addresses guinea pig Leukotriene D4 Receptor (LTD4), CYSLTR1 (gene 100135514) (UniProt Q2NNR5). Briefly: NVS_GPCR_gLTD4: NovaScreen (NVS) G Protein-Coupled Receptor Assay for guinea pig Leukotriene D4 Receptor (LTD4) (AID 2283248). In short, it runs like this: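 Radioligand displacement on guinea pig lung membranes, 1 h incubation, filtration and scintillation counting; DMSO as negative control. Duplicate 25 uM primary screen, then singleton concentration-response up to 50 uM.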

The target of assay [9] is human Phosphodiesterase 10 (PDE10), PDE10A (gene 10846) (UniProt Q9Y233). Briefly: NVS_ENZ_hPDE10: NovaScreen (NVS) Enzymatic Assay for human Phosphodiesterase 10 (PDE10) (AID 2283195). In a few lines:
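Recombinant human PDE10 with fluorescent substrate, 1 h, product separated by electrophoretic mobility shift. Loss of enzyme activity fitted against DMSO; initial screen 25 uM in duplicate, actives run to 50 uM maximum.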

Assay [10] deals with human Caspase 5 (CASP5), CASP5 (gene 838) (UniProt P51878). Briefly: NVS_ENZ_hCASP5: NovaScreen (NVS) Enzymatic Assay for human Caspase 5 (CASP5) (AID 2283137). In short, it runs like this:
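Cell-free protease assay with bacterially expressed CASP5 and a fluorescent substrate, measured at 2 h. Values fitted relative to DMSO as baseline, from concentration-response series topping at 50 uM.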

Results filed as inconclusive are left out. Activity calls are given as the source filed them. Rule for the calls: active = hit-call score of the fitted dose curve at least 0.9, where 1 is the maximum; inconclusive = response in the unintended direction; inactive = score below 0.9.

Chain of human Phosphodiesterase 10 (PDE10), PDE10A (gene 10846) (Q9Y233 whole entry, looked up): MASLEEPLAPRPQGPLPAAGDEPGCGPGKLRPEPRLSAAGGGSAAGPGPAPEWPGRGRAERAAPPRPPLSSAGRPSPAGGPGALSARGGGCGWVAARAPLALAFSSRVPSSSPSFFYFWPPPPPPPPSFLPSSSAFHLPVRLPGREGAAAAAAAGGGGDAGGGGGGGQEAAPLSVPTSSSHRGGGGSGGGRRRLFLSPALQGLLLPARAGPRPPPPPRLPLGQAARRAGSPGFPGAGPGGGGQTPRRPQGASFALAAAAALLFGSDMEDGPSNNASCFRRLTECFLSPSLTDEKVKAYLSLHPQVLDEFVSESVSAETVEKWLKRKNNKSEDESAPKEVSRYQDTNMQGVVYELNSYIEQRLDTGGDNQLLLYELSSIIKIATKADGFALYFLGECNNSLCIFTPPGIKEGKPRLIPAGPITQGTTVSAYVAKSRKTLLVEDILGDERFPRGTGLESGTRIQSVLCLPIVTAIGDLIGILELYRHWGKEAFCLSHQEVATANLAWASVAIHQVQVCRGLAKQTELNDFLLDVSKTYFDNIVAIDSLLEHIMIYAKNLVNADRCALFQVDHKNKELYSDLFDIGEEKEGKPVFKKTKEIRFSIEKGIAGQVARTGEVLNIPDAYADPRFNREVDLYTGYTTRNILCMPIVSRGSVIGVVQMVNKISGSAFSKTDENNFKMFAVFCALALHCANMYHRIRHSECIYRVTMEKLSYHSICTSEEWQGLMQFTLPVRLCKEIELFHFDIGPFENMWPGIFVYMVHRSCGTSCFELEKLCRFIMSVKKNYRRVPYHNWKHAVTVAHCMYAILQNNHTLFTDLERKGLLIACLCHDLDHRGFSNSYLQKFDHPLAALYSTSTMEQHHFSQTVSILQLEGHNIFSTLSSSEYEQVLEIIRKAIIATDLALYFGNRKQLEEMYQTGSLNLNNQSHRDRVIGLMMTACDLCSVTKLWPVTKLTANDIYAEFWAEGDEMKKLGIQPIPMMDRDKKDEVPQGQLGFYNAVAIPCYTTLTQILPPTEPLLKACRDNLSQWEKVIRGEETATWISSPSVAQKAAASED
Chain of human Beta-secretase (BACE), BACE1 (gene 23621) (P56817 whole entry, looked up): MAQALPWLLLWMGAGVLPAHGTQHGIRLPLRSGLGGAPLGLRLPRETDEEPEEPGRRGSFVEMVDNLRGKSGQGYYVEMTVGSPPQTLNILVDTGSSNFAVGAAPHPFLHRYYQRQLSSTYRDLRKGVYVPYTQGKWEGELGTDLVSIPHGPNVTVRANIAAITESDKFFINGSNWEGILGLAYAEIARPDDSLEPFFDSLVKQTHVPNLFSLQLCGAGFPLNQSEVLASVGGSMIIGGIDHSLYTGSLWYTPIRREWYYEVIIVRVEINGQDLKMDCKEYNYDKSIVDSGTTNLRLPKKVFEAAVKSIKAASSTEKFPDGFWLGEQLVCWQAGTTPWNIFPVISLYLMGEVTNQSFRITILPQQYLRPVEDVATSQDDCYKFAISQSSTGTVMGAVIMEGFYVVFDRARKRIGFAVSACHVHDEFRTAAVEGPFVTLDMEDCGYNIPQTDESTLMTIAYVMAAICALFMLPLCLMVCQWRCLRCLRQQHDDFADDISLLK
Chain of guinea pig Leukotriene D4 Receptor (LTD4), CYSLTR1 (gene 100135514) (Q2NNR5 whole entry, looked up): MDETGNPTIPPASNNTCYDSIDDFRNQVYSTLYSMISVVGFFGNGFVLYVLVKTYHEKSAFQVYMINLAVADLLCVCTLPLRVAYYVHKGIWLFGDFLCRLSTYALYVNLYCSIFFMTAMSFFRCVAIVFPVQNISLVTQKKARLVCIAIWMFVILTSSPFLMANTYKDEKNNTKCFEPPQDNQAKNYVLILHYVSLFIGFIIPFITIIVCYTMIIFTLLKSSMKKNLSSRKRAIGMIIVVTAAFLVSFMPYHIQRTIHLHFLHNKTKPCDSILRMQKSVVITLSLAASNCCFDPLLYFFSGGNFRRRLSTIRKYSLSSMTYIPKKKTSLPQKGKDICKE
Chain of human Dual Specificity Protein Phosphatase 3 (DUSP3), DUSP3 (gene 1845) (P51452 whole entry, looked up): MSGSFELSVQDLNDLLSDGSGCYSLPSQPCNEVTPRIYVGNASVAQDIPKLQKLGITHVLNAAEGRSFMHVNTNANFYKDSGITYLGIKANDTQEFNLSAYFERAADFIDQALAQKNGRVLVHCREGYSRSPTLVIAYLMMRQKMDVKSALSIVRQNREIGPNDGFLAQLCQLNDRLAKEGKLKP

Take `CCCCCCCCCCCCCCCC[N+](C)(C)Cc1ccccc1`: the AC50 in assay [1] was 5 µM (active); in [2] it was 6.34 µM (active); in [3], 4.22 µM (active). Also, the call in [4], in assay [5], in [6] and in [7] was inactive.

For the molecule `CCCCNc1ccccc1`, in [5], the AC50 is 4.99 µM (active). Moreover, the result in [8] was inactive.

As for `CO[Si](OC)(c1ccccc1)c1ccccc1`, the call in assay [9] was inactive.

For `CC(=O)Nc1ccc(N=Nc2cc(C)ccc2O)cc1`, the AC50 in [1] was 0.00307 µM (active). Besides, the molecule was called inactive in [9].

Consider `CCN(CC)c1ccc2c(C)cc(=O)oc2c1`, for which the AC50 in assay [2] was 36.4 µM (active). Also, the molecule was called inactive in assay [4] and in assay [9].

For `CC(C)=CCCC(C)CCOC(=O)C(C)C` (stereo not drawn), the molecule was called inactive in assay [9].

Consider `C#C[C@]1(O)CC[C@H]2[C@@H]3CCc4cc(OC)ccc4[C@H]3CC[C@@]21C`, for which the AC50 in assay [1] was 6.84 µM (active).

Regarding `CCc1ccc(C(c2ccc(CC)cc2)C(Cl)Cl)cc1`, the AC50 in [2] was 3.11 µM (active); in assay [9], 14.1 µM (active). Also, the outcome in [4] and in assay [5] was inactive.

As to `Oc1ccc(Nc2ccccc2)cc1`, the concentration at half-maximal activity (AC50) in assay [1] was 2.86 µM (active); in [10] it was 8.26 µM (active); in [5], 9.97 µM (active). Besides, the molecule was classed as inactive in [6].

`CCCCOCCOCCOC(=O)CCCCC(=O)OCCOCCOCCCC`: the half-maximal activity concentration (AC50) in [1] is 5 µM (active).

In the case of `c1ccc(-c2ccccc2-c2ccccc2)cc1`, the result in assay [8] was inactive.

Regarding `CCCCCC=O`, the AC50 in assay [5] was 1.86 µM (active).

Broadly, the AC50 is the concentration giving half of the maximal activity seen.
